Test results published in publication PMC11995724, “Antibiotic target discovery by integrated phenotypic and activity-based profiling of electrophilic fragments” (Cell chemical biology, 2025).
Hit rate of the full screen: of about 3,200 compounds, about 110 (3.4%) showed an effect of 50% or more. The sample holds strong results, similar compounds and a random draw of the others, so the mix is not that of the screen.

Tested on: T1, V. cholerae SAD30
T1 construct: SAD30
Parameters: species or system S. aureus MSSA476 (TSB) or V. cholerae SAD30 (LB); 384-well bacterial growth screen at 25 uM, OD600 relative to DMSO control
Settings: relative growth, OD600, LB; 25 µM; inhibitor

Compared with `O=C(CCl)Nc1nnc(-c2ccccc2Cl)s1` [6-K17, 2-chloro-N-[5-(2-chlorophenyl)-1,3,4-thiadiazol-2-yl]acetamide], `C=CC(=O)NCCc1nc(-c2ccccc2)nn1C` [2-M12, N-[2-(1-methyl-3-phenyl-1H-1,2,4-triazol-5-yl)ethyl]prop-2-enamide] is lower in “% of control remaining” value: 95.8574% for the first, 85.4096% for the second.

Compared with `CC(Cl)C(=O)Nc1cccc(Cl)c1` (stereo not drawn) [5-H22, 2-chloro-N-(3-chlorophenyl)propanamide], `Cc1cc(NC(=O)CN(C)C(=O)C(C)Cl)no1` (stereo not drawn) [7-M19, 2-chloro-N-methyl-N-{[(5-methyl-1,2-oxazol-3-yl)carbamoyl]methyl}propanamide] is lower in “% of control remaining” value: 106.42% for the first, 81.8107% for the second.

Going from `C=CC(=O)N(Cc1cn2ccccc2n1)C1CC1` [3-J21, N-cyclopropyl-N-({imidazo[1,2-a]pyridin-2-yl}methyl)prop-2-enamide] to `C=CC(=O)N1CCC(C(=O)Oc2ccc(NC(C)=O)cc2)CC1` [3-M16, 4-acetamidophenyl 1-(prop-2-enoyl)piperidine-4-carboxylate], the “% of control remaining” value rises from 90.3253% to 96.1478%.

Going from `C=CC(=O)NCc1cnc(-c2ccc(C(F)(F)F)cc2)s1` [1-C13, N-({2-[4-(trifluoromethyl)phenyl]-1,3-thiazol-5-yl}methyl)prop-2-enamide] to `Cc1n[nH]c(C)c1C=C(C#N)C(=O)Nc1ccc(SC(F)F)cc1` [8-E08, 2-cyano-N-{4-[(difluoromethyl)sulfanyl]phenyl}-3-(3,5-dimethyl-1H-pyrazol-4-yl)prop-2-enamide], the “% of control remaining” value rises from 68.9088% to 75.2549%.

First: CC(Cl)C(=O)N1CCn2c(C#N)ccc2C1C (stereo not drawn) [6-F22, 2-(2-chloropropanoyl)-1-methyl-1H,2H,3H,4H-pyrrolo[1,2-a]pyrazine-6-carbonitrile]
Second: C=CC(=O)NCCC(=O)N1CCCN(c2cccnn2)CC1 [2-P16, N-{3-oxo-3-[4-(pyridazin-3-yl)-1,4-diazepan-1-yl]propyl}prop-2-enamide]
The “% of control remaining” value of the first is higher: 96.0091% for the first, 95.7541% for the second.

Going from `O=C(CCl)N(Cc1nc(C2CCCCCC2)no1)C1CC1` [7-B16, 2-chloro-N-[(3-cycloheptyl-1,2,4-oxadiazol-5-yl)methyl]-N-cyclopropylacetamide] to `C=CC(=O)NCCn1nc(C)cc1C` [3-M13, N-[2-(3,5-dimethyl-1H-pyrazol-1-yl)ethyl]prop-2-enamide], the “% of control remaining” value rises from 80.2247% to 97.7357%.
